# Measurements taken from PubChem BioAssay (EPA / NIEHS).
# Inconclusive results are not listed. Active and inactive are the calls of the source. How the source made its calls: active means hit-call score of the fitted dose curve at least 0.9, where 1 is the maximum; inconclusive means response in the unintended direction; inactive means score below 0.9.
# Experiments:
# [1] = target: Luciferin 4-monooxygenase (Photinus pyralis) (UniProt P08659); assay: CCTE_Simmons_QuantiLum_inhib_2: CCTE's Firefly Luciferase Inhibition Assay, Simmons Lab (AID 2283767);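 on AC50: potency for inhibitors that lower luciferase luminescence relative to DMSO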
# Sequence of Luciferin 4-monooxygenase (Photinus pyralis) (P08659 whole entry, looked up): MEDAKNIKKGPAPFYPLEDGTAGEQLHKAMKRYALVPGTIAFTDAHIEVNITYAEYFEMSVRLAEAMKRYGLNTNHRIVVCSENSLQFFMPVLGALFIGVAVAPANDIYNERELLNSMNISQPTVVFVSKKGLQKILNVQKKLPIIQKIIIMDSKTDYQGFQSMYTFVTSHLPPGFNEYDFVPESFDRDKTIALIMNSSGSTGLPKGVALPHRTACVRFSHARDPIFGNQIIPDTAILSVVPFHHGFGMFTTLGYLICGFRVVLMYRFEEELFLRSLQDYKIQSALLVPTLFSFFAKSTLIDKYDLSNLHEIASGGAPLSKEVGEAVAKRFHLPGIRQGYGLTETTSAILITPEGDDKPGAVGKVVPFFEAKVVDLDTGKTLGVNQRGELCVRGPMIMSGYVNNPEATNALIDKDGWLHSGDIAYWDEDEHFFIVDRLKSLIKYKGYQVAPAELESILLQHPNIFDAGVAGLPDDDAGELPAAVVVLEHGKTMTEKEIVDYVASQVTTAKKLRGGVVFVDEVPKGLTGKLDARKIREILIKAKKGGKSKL
# Procedure, shortened: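 Eight-point titrations of each chemical, 5 nM–87.5 uM final in 0.5% DMSO, were run in three biological replicates against recombinant luciferase for 30 min at 37C. Bioluminescence signal loss, read on reagent injection, gave the inhibition endpoint.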
# [2] = system: zebrafish Androgen Receptor (AR), gene 100005148; assay: ATG_zfAR_XSP1: Attagene TRANS-FACTORIAL Multi-Species (XSP1) HepG2 Assay for zebrafish Androgen Receptor (AR) (AID 2283771)
# Procedure, shortened: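 Gain-of-signal versus DMSO was measured as reporter transcripts quantified by RT-PCR, fluorescent labelling and capillary electrophoresis after 24 h chemical exposure. The cells were HepG2 expressing a chimeric zebrafish AR-GAL4, co-stimulated with 3 nM 6-alpha-fluorotestosterone.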
# [3] = target: zebrafish Estrogen Receptor (ESR1), esr1 (gene 259252) (UniProt P57717); assay: ATG_zfER1_XSP1: Attagene TRANS-FACTORIAL Multi-Species (XSP1) HepG2 Assay for zebrafish Estrogen Receptor (ESR1) (AID 2283772)
# Sequence of zebrafish Estrogen Receptor (ESR1), esr1 (gene 259252) (P57717 whole entry, looked up, the tested form may be a part): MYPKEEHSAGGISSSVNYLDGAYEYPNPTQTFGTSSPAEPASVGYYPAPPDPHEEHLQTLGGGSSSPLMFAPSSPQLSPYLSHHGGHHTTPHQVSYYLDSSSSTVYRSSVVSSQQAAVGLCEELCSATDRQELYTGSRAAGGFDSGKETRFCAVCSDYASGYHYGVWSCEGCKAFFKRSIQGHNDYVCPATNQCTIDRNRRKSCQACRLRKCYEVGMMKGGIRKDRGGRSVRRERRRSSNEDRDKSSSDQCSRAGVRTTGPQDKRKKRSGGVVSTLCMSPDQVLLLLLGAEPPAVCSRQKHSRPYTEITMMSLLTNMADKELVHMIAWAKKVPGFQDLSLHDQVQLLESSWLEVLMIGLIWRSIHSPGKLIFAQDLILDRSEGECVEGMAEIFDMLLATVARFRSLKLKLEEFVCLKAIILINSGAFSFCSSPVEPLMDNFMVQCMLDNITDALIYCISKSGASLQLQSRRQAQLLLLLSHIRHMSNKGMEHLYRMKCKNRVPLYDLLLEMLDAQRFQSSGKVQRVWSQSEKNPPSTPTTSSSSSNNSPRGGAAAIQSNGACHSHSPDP
# Procedure, shortened: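 Exogenous chimeric receptor-GAL4 activity is measured in transiently transfected human HepG2 liver cells after 24 h compound exposure. Reporter transcripts are detected by RT-PCR and fluorescent capillary electrophoresis, analysed for signal gain relative to DMSO.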
# [4] = system: chicken Androgen Receptor (AR), gene 422165; assay: ATG_chAR_XSP1: Attagene TRANS-FACTORIAL Multi-Species (XSP1) HepG2 Assay for chicken Androgen Receptor (AR) (AID 2283768)
# Procedure, shortened: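 Reporter mRNA read by RT-PCR with fluorescent labelling and capillary electrophoresis 24 h after chemical dosing of transiently transfected HepG2 cells. Chicken AR-Gal4 chimera, partially stimulated with 3 nM 6-alpha-fluorotestosterone; activity fitted upward relative to DMSO.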
# [5] = system: frog Androgen Receptor (AR), gene 399456; assay: ATG_frAR_XSP1: Attagene TRANS-FACTORIAL Multi-Species (XSP1) HepG2 Assay for frog Androgen Receptor (AR) (AID 2283770)
# Experimental: ATG_XSP1_multi-species_TRANS is a cell-based, multiplexed assay created by modifying the existing Attagene TRANS-FACTORIAL system to include a panel of nuclear receptors from some or all the following species: human (Homo sapiens), mouse (Mus musculus), frog (Xenopus laevis), zebrafish (Danio rerio), chicken (Gallus gallus), and turtle (Chrysemys picta). The ECOTOX-FACTORIAL format uses HepG2, a human liver cell line, with measurements taken at 24 hours after chemical dosing in a 24-well plate. Xsp1 included 3 nM 6-alpha-fluorotestosterone to partially stimulate the androgen receptor.ATG_frAR_XSP1 is one of 29 assay components measured or calculated from the ATG_XSP1_multi-species_TRANS assay. It is designed to make measurements of mRNA induction, a form of inducible reporter, as detected with fluorescence intensity signals by Reverse transcription polymerase chain reaction (RT-PCR) and Capillary electrophoresis technology.The assay endpoint ATG_frAR_XSP1 was analyzed in the positive analysis fitting direction relative to DMSO as the negative control and baseline of activity. […] Furthermore, this assay endpoint can be referred to as a primary readout, because this assay has produced multiple assay endpoints where this one serves a reporter gene function. […]
# [6] = ArunA_NOG_NucleusCount: ArunA Biomedical's Neurite Outgrowth (NOG) Assay for Nucleus Count (AID 2283756)
# Experimental: ArunA_NOG (Neurite Outgrowth) is a cell-based, image-based assay that uses human H9-derived embryonic differentiated neurons (hNN). Measurements were taken 48 hours after chemical dosing in a 96-well plate.ArunA_NOG_NucleusCount is an assay component measured from the ArunA_NOG assay. It is designed to make measurements of viability related to the number of neurons, using a form of viability reporter, as detected with fluorescence intensity signals by HCS Fluorescent Imaging technology. Data from the assay component ArunA_NOG_NucleusCount was analyzed at the endpoint, ArunA_NOG_NucleusCount, in the positive analysis fitting direction relative to DMSO as the negative control and baseline of activity. Using a type of viability reporter, loss-of-signal activity can be used to understand viability. To generalize the intended target to other relatable targets, this assay endpoint is annotated to the neurodevelopment intended target family, where the subfamily is neurite outgrowth.
# Chemical treatment: Differentiated hNN cells were seeded and immediately exposed to test medium for 48 h. Following chemical exposure, cell bodies were stained with Hoechst 33,258 to quantitate viable neuron count and neurites were labeled with bIII-tubulin/DyLight1 488. High content imaging assessed the neurite outgrowth endpoints: neurite total length per neuron (um), neurite count per neuron, and branch points per neurite using the methods described in (Harrill et al 2010). […] Plates were then loaded into a Cellomics ArrayScan VTI HCS reader high-content imaging system (ThermoFisher Scientific, Waltham, MA) for automated image acquisition and morphometric analyses. […] Fixed integration times for image acquisition in each channel were determined by manual sampling of control-treated wells across multiple plates. […] Nuclei with size and intensity values outside of the ranges determined a priori for viable cells were identified in the channel 1 image and rejected from further analyses. […] Neurites emerging from the selected cell bodies were then individually traced and measured. […]
# [7] = ArunA_Migration_hNC: ArunA Biomedical's Oris Neural Crest (hNC) Cell Migration Assay (AID 2283755)
# Procedure, shortened: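 Calcein-AM fluorescence (ex494 nm/em 517 nm) in the stopper-defined detection zone quantifies migration of hNC cells after 72 h chemical exposure; 60,000 cells/well plated on Matrigel with LIF and bFGF, 16 h pre-incubation. DMSO baseline.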
# [8] = ArunA_NOG_NeuriteLength: ArunA Biomedical's Neurite Outgrowth (NOG) Assay for Neurite Length (AID 2283757)
# Procedure, shortened: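 Total neurite length per neuron, from traced βIII-tubulin-labelled processes longer than 10 um on viable Hoechst-gated cells, was scored as decrease from DMSO. Cells were hESC (H9)-derived neurons given 48 h chemical exposure immediately after seeding.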
# [9] = ArunA_NOG_NeuritesPerNeuron: ArunA Biomedical's Neurite Outgrowth (NOG) Assay for Neurites Per Neuron (AID 2283758)
# Procedure, shortened: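 Differentiated human H9-derived neurons exposed to chemicals for 48 h from seeding, then stained with Hoechst and βIII-tubulin/DyLight 488. Automated imaging counted neurites (processes >10 um) per valid neuron; loss of signal versus DMSO scored.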
# [10] = ArunA_NOG_BranchPointsPerNeurite: ArunA Biomedical's Neurite Outgrowth (NOG) Assay for Branch Points Per Neurite (AID 2283759)
# Procedure, shortened: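 Automated image analysis traced neurites (processes >10 um) from valid cell bodies after Hoechst and βIII-tubulin staining. hNN cells from H9 embryonic stem cells, 48 h exposure. Fitted bidirectionally against DMSO.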
smiles,measurement,setting,value
O=C(O)c1nc(Cl)ccc1Cl,outcome,[1],inactive
CN(C)C(=S)SSC(=S)N(C)C,AC50,[1],80.1 µM (active)
CC1=C(C(=O)Nc2ccccc2)SCCO1,outcome,[1],inactive
OC(c1ccc(Cl)cc1)(c1cncnc1)c1ccccc1Cl (centres undefined),outcome,[2],inactive
same,AC50,[3],26.4 µM (active)
CC(C)Oc1cc(-n2nc(C(C)(C)C)oc2=O)c(Cl)cc1Cl,AC50,[4],18 µM (active)
same,outcome,[2],inactive
same,outcome,[3],inactive
COP(=S)(OC)Oc1nc(Cl)c(Cl)cc1Cl,outcome,[1],inactive
same,AC50,[4],3.31 µM (active)
same,AC50,[5],5.58 µM (active)
same,outcome,[3],inactive
COc1ccc(C(c2ccc(OC)cc2)C(Cl)(Cl)Cl)cc1,outcome,[2],inactive
same,outcome,[3],inactive
C=CCC1=C(C)C(OC(=O)C2C(C=C(C)C)C2(C)C)CC1=O (centres undefined),outcome,[1],inactive
CCOP(=S)(OCC)SCn1c(=O)oc2cc(Cl)ccc21,outcome,[1],inactive
COP(N)(=O)SC (centres undefined),outcome,[1],inactive
CNC(=S)S,outcome,[1],inactive
COC(=O)C=C(C)OP(=O)(OC)OC,outcome,[1],inactive
CON(C)C(=O)Nc1ccc(Cl)c(Cl)c1,outcome,[1],inactive
same,outcome,[3],inactive
COC(=O)N(OC)c1ccccc1COc1ccn(-c2ccc(Cl)cc2)n1,outcome,[4],inactive
same,outcome,[3],inactive
Oc1ccccc1-c1ccccc1,outcome,[1],inactive
C=CC1(C)OC(=O)N(c2cc(Cl)cc(Cl)c2)C1=O (centres undefined),outcome,[2],inactive
CCCCOC(=O)c1ccccc1C(=O)OCCCC,outcome,[4],inactive
CCCN(CCC)c1c([N+](=O)[O-])cc(S(N)(=O)=O)cc1[N+](=O)[O-],outcome,[1],inactive
same,AC50,[4],59.5 µM (active)
same,outcome,[2],inactive
same,outcome,[3],inactive
C#CCOS(=O)OC1CCCCC1Oc1ccc(C(C)(C)C)cc1 (centres undefined),AC50,[5],2.11 µM (active)
same,AC50,[3],166 µM (active)
C=CCC1=C(C)[C@@H](OC(=O)[C@@H]2[C@@H](C=C(C)C)C2(C)C)CC1=O,outcome,[6],inactive
same,outcome,[1],inactive
CCCC1COC(Cn2cncn2)(c2ccc(Cl)cc2Cl)O1 (centres undefined),AC50,[1],14.4 µM (active)
same,outcome,[3],inactive
CCCCNC(=O)n1c(NC(=O)OC)nc2ccccc21,AC50,[1],21.5 µM (active)
CCCCC(CC)COC(=O)c1ccccc1C(=O)OCC(CC)CCCC (centres undefined),outcome,[2],inactive
CC1COC(Cn2cncn2)(c2ccc(Oc3ccc(Cl)cc3)cc2Cl)O1 (centres undefined),outcome,[1],inactive
CO/C=C(/C(=O)OC)c1ccccc1Oc1cc(Oc2ccccc2C#N)ncn1,outcome,[4],inactive
CCCCNC(=O)OCC#CI,outcome,[3],inactive
CCOC(=O)CC(SP(=S)(OC)OC)C(=O)OCC (centres undefined),outcome,[1],inactive
O=C(Nc1ccccc1)Nc1ccnc(Cl)c1,outcome,[1],inactive
N#Cc1nn(-c2c(Cl)cc(C(F)(F)F)cc2Cl)c(N)c1S(=O)C(F)(F)F (centres undefined),AC50,[7],30.9 µM (active)
same,AC50,[6],23.2 µM (active)
same,AC50,[8],31.8 µM (active)
same,AC50,[9],32 µM (active)
same,outcome,[10],inactive
CC(C)(C)c1ccc(CSc2cnn(C(C)(C)C)c(=O)c2Cl)cc1,AC50,[7],0.0516 µM (active)
same,outcome,[6],inactive
same,outcome,[10],inactive
same,outcome,[4],inactive
same,outcome,[2],inactive
same,outcome,[3],inactive
